# FEN1 inhibitor = inhibitors of human flap endonuclease 1. 0.35% of 390,000 active. P39748. AID 588795. Recombinant FEN1 flap cleavage, fluorescence, 15 min. Potency, µM (doses to about 114 µM), for the others: at the top dose activity change, negative = inhibition, actives largely listed as inhibitors; further: on the % scale 0 is the no-effect control and ±100 the full control effect; nearly all actives have a fitted effect of over 65% in size
#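 Enzyme 10 nM, 15 min RT preincubation with compound; start with substrate 50 nM final; reads at 0 and 15 min; qHTS titration, four-parameter Hill fit.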
# POLK inh = inhibitors of human DNA polymerase kappa | purified Pol kappa, fluorescent DNA synthesis assay, 10 min | Q9UBT6 | Potency, µM (top dose mostly 107 µM), for the others: at the highest dose activity, negative = inhibition, hits mostly inhibitors | 0.53% of 400,000 active; further: on the % scale 0 is the no-effect control and ±100 the full control effect
#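 50 nM final substrate added after 15 min RT preincubation of 10 nM Pol kappa with compound; fluorescence read at 0 and 10 min.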
# POLB inh = inhibitors of human DNA polymerase beta. P06746. Pol beta primer extension/strand displacement, fluorescence kinetic. Potency, µM (series often up to 114 µM), inactives show at the top dose activity change, negative = inhibition, hits mostly inhibitors. 1.3% of 340,000 active. AID 485314; further: on the % scale 0 is the no-effect control and ±100 the full control effect
#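 10 nM enzyme + cpd, 15 min RT; start with substrate 50 nM final; read 0 min and after 10 min RT. Corrected, normalized data; 4-parameter Hill curve fit.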
# POLI inh = inhibitors of human DNA polymerase iota; Pol iota fluorescent replication assay, 10 min; 1% of 390,000 active; Q9UNA4; Potency, µM (top dose mostly 115 µM), for inactives: at the highest dose activity, negative = inhibition, hits mostly inhibitors; AID 588590
#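 Fluorescent replication assay read twice, at 0 min and 10 min after adding 50 nM (final) substrate. Enzyme (10 nM) and compounds were first incubated 15 min at room temperature; enzyme-free buffer wells were negative controls.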
# TDP1 inh = TDP1 (human) enzyme inhibition; Q9NUW8; recombinant TDP1, AlphaScreen DNA substrate cleavage; Potency, µM (series often up to 130 µM), for inactives: top-dose activity change, negative = inhibition, actives largely listed as inhibitors; 0.28% of 350,000 active; further: on the % scale 0 is the no-effect control and ±100 the full control effect; nearly all actives have a fitted effect of over 40% in size
# Target sequence (Q9NUW8 whole entry, looked up): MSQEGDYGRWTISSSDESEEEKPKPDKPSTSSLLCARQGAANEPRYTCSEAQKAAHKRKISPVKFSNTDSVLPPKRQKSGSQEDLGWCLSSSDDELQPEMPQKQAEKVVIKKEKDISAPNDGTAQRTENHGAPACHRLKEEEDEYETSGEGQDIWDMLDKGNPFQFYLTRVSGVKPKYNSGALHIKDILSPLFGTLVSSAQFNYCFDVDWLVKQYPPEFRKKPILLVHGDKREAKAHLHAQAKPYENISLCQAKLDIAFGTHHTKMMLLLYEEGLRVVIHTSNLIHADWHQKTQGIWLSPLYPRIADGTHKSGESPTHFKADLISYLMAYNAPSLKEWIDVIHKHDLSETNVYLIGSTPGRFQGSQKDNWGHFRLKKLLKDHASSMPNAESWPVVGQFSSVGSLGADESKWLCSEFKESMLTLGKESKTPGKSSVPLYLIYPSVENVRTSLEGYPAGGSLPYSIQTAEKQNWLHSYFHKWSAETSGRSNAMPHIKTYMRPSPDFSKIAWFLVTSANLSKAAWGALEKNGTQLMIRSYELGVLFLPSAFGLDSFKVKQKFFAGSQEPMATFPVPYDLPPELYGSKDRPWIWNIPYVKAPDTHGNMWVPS
#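 Compounds were preincubated with Tdp1 (1 nM final) for 15 min at room temperature before substrate (15 nM final) started a 5 min reaction; beads (10 ug/ml final) were then added for 10 min before AlphaScreen detection.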
# Pol eta inh = inhibitors of human DNA polymerase eta. Q9Y253. recombinant Pol eta, fluorescent DNA replication assay. Potency, µM (highest dose often 114 µM), for the others: at the highest dose activity change, negative = inhibition, hits mostly inhibitors. 1.2% of 390,000 active; further: on the % scale 0 is the no-effect control and ±100 the full control effect
#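 Fluorescent replication assay: 50 nM final substrate added after a 15 min room-temperature compound preincubation with 10 nM enzyme. Signal taken at 0 min and again at 10 min.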
# Active calls of the source: *; ? = inconclusive; . = not tested or not shown; [ ] = remark or other dose. Compounds with a hit are over-represented: about 2.4% of the library has one in this group of screens. The call rests on the fitted dose curve; in most records, active means well fitted curve in the direction sought with a large enough effect; inconclusive means small, poorly fitted or top-dose-only effect, or another doubt; inactive means no such curve, though single readings can be large; an effect the other way counts as inactive or inconclusive. Potency means the concentration at half of the fitted maximal effect.
SMILES,FEN1 inhibitor,POLK inh,POLB inh,POLI inh,TDP1 inh,Pol eta inh
ClC(Cl)(c1nnnn1-c1ccccc1)c1nnnn1-c1ccccc1,50µM*,-5%,3%,14µM*,5%,2%
COc1ccc(C(CC(=O)c2ccccc2)C2CCCCC2=O)cc1 (stereo not given),-9%,-1%,-1%,33%,1%,-9%
CCN(CC)c1nc(N)c2c(N)n(-c3ccccc3C)c(=S)c(C#N)c2c1C#N,-6%,?,10%,?,-7%,45µM*
CCC(=O)NC(c1cccc([N+](=O)[O-])c1)c1c(O)ccc2ccccc12 (stereo not given),1%,-19%,2%,89µM*,0%,2%
ON=C1c2cc(OCCN3CCCCC3)ccc2-c2ccc(OCCN3CCCCC3)cc21,32µM*,-8%,34%,83%,-9%,-18%
COc1ccc(CC(=O)OC(C)C(=O)c2ccc(C)cc2)cc1 (stereo not given),7%,-5%,-12%,?,79µM*,-15%
CCc1ccc(NS(=O)(=O)c2[nH]ncc2C(=O)OC)cc1,16%,-26%,?,79µM*,-6%,-12%
Cc1cccc(-c2nc(SCc3cc(=O)c4cccc(F)c4[nH]3)n[nH]2)c1,19%,-11%[60.1 µM],-3%,-4%,0%,-10%
COc1cc(/C=C/c2cc[n+](C)cc2)ccc1OCC(=O)Nc1ccc(Cl)c(Cl)c1,?,-12%,56µM*,64%,.,89µM*
CC(C)(C)OC(=O)NCCCC1=CC2=CC(=O)C(C)(OC(=O)c3ccc(Cl)nc3)C(=O)C2=CO1 (stereo not given),.,.,.,.,4%,.
COC(=O)c1ccc(C(NC(=O)OCc2ccccc2)/C(=C/[C@@H](C)C(=O)Nc2ccccc2)c2cccnc2)cc1 (stereo not given in full),.,.,.,.,9%,.
COc1cc([N+](=O)[O-])ccc1-c1ccc(/C=N/NC(N)=O)o1,-8%,-13%,?,89µM*,.,9%
O=C1/C(=N\S(=O)(=O)c2cccs2)C([n+]2ccccc2)=C([O-])c2ccccc21,-6%,11%,?,30%,.,32µM*
COc1cccc(C(c2sc3nc(-c4ccco4)nn3c2O)N2CCCC2)c1 (stereo not given),-9%,-6%[60.1 µM],33%,-9%,-3%,-10%
CC1(C)CC(=O)C2=C(C1)Nc1ccccc1NC2c1cccc(F)c1 (stereo not given),2%,4%,12%,1%,5%,-12%
CCOc1ccc(NC(=O)CSc2nnc(-c3ccccc3)n2N)cc1,-5%,-14%,22µM*,-1%,2%,?
NC(=S)NCCC[C@H](N)C(=O)O,.,3%[60.1 µM],.,.,-2%,.
COc1ccc(S(=O)(=O)N2CCCCC2)cc1NC(=O)CCNC(=O)c1ccc(Br)cc1,0%,-8%,.,-1%,.,-4%
CC(=O)N(C(C)=O)N1C(=O)/C(=C/c2ccc(Cl)cc2)SC1=S,?,-34%,?,25µM*,8%,28µM*
O=c1cc(CN2CCN(c3ccccc3)CC2)nc2scc(-c3ccccc3)n12,-2%,-42%,40µM*,56µM*,6%,-23%
CN1CCN(S(=O)(=O)c2cccc(C(=O)Nc3sccc3C(N)=O)c2)CC1,-20%,?,.,45µM*,-1%,45µM*
N[C@H](C(=O)N[C@@H]1C(=O)N2C(C(=O)O)=C(Cl)CS[C@@H]12)c1ccccc1,.,-8%[12 µM],.,.,-13%[56.1 µM],.
COc1ccc(C2c3c(nc(CCCc4ccccc4)[nH]c3=O)Oc3ccc4ccccc4c32)cc1OC (stereo not given),.,.,.,.,3%,.
O=C(COC(=O)CC1CCCC1)Nc1cc2c(cc1Cl)C(=O)c1ccccc1C2=O,7%,-21%,40µM*,-15%,?,?
Cc1ccccc1C1C2=C(Nc3[nH]n(-c4ccccc4)c(=O)c31)c1ccccc1C2=O (stereo not given),.,.,-8%,.,8%,.
SMILES,FEN1 inhibitor,POLK inh,POLB inh,POLI inh,TDP1 inh,Pol eta inh
COc1ccc(C(=O)Oc2ccc(C(c3c(C)[nH][nH]c3=O)c3c(C)[nH][nH]c3=O)cc2OC)cc1,-13%,-14%,0%,?,3%,-1%
COC(CNC(=O)c1ccc2c3c(onc13)-c1ccccc1C2=O)OC,?,-32%,0%,18µM*,4%,?
Cc1ccccc1NC(=O)Cn1cc(S(=O)(=O)c2ccccc2)c(=O)c2ccccc21,-7%,-6%,20%,25%,6%,-12%
CCOC(=O)c1c(Oc2ccc(OC)cc2)nnc(-c2ccccc2)c1-c1ccccc1,-14%,13%,28%,-4%,1%,-2%
COc1ccc(-c2cn3cccnc3n2)cc1NC(=O)c1c(F)cccc1F,8%,-10%[60.1 µM],-10%,14%,1%,16%
Cc1cc(NC(=O)C(C)Sc2nnc(NCc3ccco3)s2)no1 (stereo not given),2%,-15%,.,40µM*,-5%,?
O=S(=O)(c1ccc(Cl)cc1)c1nnn2c1nc(NC1CCCCC1)c1sccc12,?,-19%,32µM*,6%,3%,-29%
COc1cc(OC)c(C2C=C(c3ccc(C)cc3)Nc3c(C(=O)Nc4ccccc4)cnn32)cc1OC (stereo not given),4%,-11%,-1%,-3%,9%,-13%
Cc1ccc(S(=O)(=O)NN2C(=O)/C(=C/c3ccc(C(=O)O)cc3)SC2=S)cc1,50µM*,?,16%,13µM*,.,-23%
COc1cc2c(NC3CCN(C)CC3)nc(N3CCCN(C)CC3)nc2cc1OCCCN1CCCC1,10µM*,?,.,?,.,.
CC(C)OC(=O)c1cc(-c2ccc(C=O)o2)ccc1Cl,-9%,-8%,20µM*,7%,-2%,?
CCCN1CNc2c(c(=O)[nH]c(=S)n2CCC(C)(C)C)C1,-25%,1%,.,13%,1%,.
O=C1C=C(O)c2ccccc2C1=O,.,?,.,.,4%,.
COc1cc(C2NC(=S)NC(c3ccccc3)=C2C(C)=O)cc(Cl)c1OCC(=O)O (stereo not given),-3%,-16%,-19%,0%,-4%,-8%
COc1ccc(NC(=O)CSc2ccc(-c3cccs3)nn2)cc1,-5%,-4%,0%,89µM*,3%,-12%
CCNC(=O)COc1ccc(/C=N/NC(=O)c2cccnc2)cc1OC,-10%,0%,45%,-1%,0%,1%
O=C(O)/C=C/C(=O)c1ccc(O)cc1,2%,-19%,0%,18µM*,5%,3%

# Source: PubChem BioAssay (National Center for Advancing Translational Sciences (NCATS))
